According to PubChem BioAssay (NCATS):
Records with an inconclusive call do not appear. Calls of active or inactive are those of the source. Calls follow the shape of the dose curve; as a rule, active = well fitted curve in the direction sought with a large enough effect; inconclusive = small, poorly fitted or top-dose-only effect, or another doubt; inactive = no such curve, though single readings can be large; an effect the other way counts as inactive or inconclusive.

What was measured:
[1] = NS1 protein of Zika virus - qHTS assay to identify small molecule inhibitors in human HEK 293 cells (AID 1347053); also: nearly all actives have a fitted effect of over 55% in size; also: potency is read from the fitted curve at half-maximal effect
Method in brief: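 TR-FRET signal from two anti-ZIKV NS1 antibodies quantified NS1 in HEK 293 cells 24 h after MR766 infection at MOI = 0.5; compounds were added 1 h before virus. Uninfected cells and infected cells defined the NS1 normalization range.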

[2] = qHTS of pediatric cancer cell lines to identify multiple opportunities for drug repurposing: Primary screen for TC32 cells (AID 1347089); also: nearly all actives have a fitted effect of over 60% in size; also: potency is read from the fitted curve at half-maximal effect
Method in brief: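 qHTS, TC32, 48 h drug treatment, CellTiter-Glo luminescence as a proxy for metabolically active cells; primary top concentration 46 µM (MIPE 11-pt, NPC 8-pt); confirmatory 11-pt.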

[3] = qHTS of pediatric cancer cell lines to identify multiple opportunities for drug repurposing: Primary screen for DAOY cells (AID 1347090); also: nearly all actives have a fitted effect of over 55% in size; also: potency is read from the fitted curve at half-maximal effect
Method in brief: (§1)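 Viability measured as metabolically active cells via CellTiter-Glo luminescence following 48 hours of compound exposure, 11-point dilutions in confirmatory testing. 500-1,000 cells/well plated 5 hours before dosing; controls were DMSO and 2.3 µM bortezomib.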

[4] = qHTS of pediatric cancer cell lines to identify multiple opportunities for drug repurposing: Primary screen for A673 cells (AID 1347092); also: nearly all actives have a fitted effect of over 45% in size; also: potency is read from the fitted curve at half-maximal effect
Method in brief: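 Luminescence from CellTiter-Glo, taken after 15 min at room temperature, served as the proxy for metabolically active cells following 48 h treatment. Both potency and efficacy were taken from curves fitted to the titration data.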

[5] = qHTS of pediatric cancer cell lines to identify multiple opportunities for drug repurposing: Primary screen for SK-N-MC cells (AID 1347093); also: potency is read from the fitted curve at half-maximal effect
Method in brief: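 Metabolically active cells were quantified by ATP-dependent luminescence (CellTiter-Glo, 15 min at room temperature) following 48 h treatment. Cells had been plated at 500-1,000 per well and settled for 5 h beforehand.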

[6] = qHTS of pediatric cancer cell lines to identify multiple opportunities for drug repurposing: Primary screen for NB-EBc1 cells (AID 1347095); also: potency is read from the fitted curve at half-maximal effect
Method in brief: (§2)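 Plated cells (500-1,000 per well, growth media) were allowed to settle for 5 hours, treated with compound dilutions for 48 hours, then lysed with CellTiter-Glo for 15 min at room temperature before luminescence reading.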

[7] = qHTS of pediatric cancer cell lines to identify multiple opportunities for drug repurposing: Primary screen for U-2 OS cells (AID 1347096); also: nearly all actives have a fitted effect of over 50% in size
Method in brief: (§3)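 Viability after 48 h compound treatment at 37C, 500-1,000 cells/well, read as ATP luminescence with CellTiter-Glo. Primary screens used 11-point (MIPE, 0.78 nM-46 µM) or 8-point (NPC, 0.59 nM-46 µM) final concentrations; follow-up screens used 11-point dilutions.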

[8] = qHTS of pediatric cancer cell lines to identify multiple opportunities for drug repurposing: Primary screen for NB1643 cells (AID 1347099); also: nearly all actives have a fitted effect of over 50% in size; also: potency is read from the fitted curve at half-maximal effect
Method in brief: as §2

[9] = qHTS of pediatric cancer cell lines to identify multiple opportunities for drug repurposing: Primary screen for BT-12 cells (AID 1347101); also: nearly all actives have a fitted effect of over 25% in size; also: potency is read from the fitted curve at half-maximal effect
Method in brief: (§4)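 Cells (500-1,000/well) rested 5 h, then received compounds for 48 h; metabolically active cells were measured by CellTiter-Glo luminescence. Final concentrations spanned up to 46 µM (MIPE, 11-point) or 0.59 nM-46 µM (NPC, 8-point) in primary screens, 11-point in follow-ups.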

[10] = qHTS of pediatric cancer cell lines to identify multiple opportunities for drug repurposing: Primary screen for Rh18 cells (AID 1347102); also: nearly all actives have a fitted effect of over 65% in size
Method in brief: as §3

[11] = qHTS of pediatric cancer cell lines to identify multiple opportunities for drug repurposing: Primary screen for OHS-50 cells (AID 1347103); also: nearly all actives have a fitted effect of over 40% in size; also: potency is read from the fitted curve at half-maximal effect
Method in brief: as §4

[12] = qHTS of pediatric cancer cell lines to identify multiple opportunities for drug repurposing: Primary screen for MG 63 (6-TG R) cells (AID 1347105); also: nearly all actives have a fitted effect of over 50% in size; also: potency is read from the fitted curve at half-maximal effect
Method in brief: as §2

[13] = qHTS of pediatric cancer cell lines to identify multiple opportunities for drug repurposing: Primary screen for Saos-2 cells (AID 1347097); also: nearly all actives have a fitted effect of over 40% in size; also: potency is read from the fitted curve at half-maximal effect
Method in brief: as §2

[14] = qHTS of pediatric cancer cell lines to identify multiple opportunities for drug repurposing: Primary screen for SJ-GBM2 cells (AID 1347091); also: potency is read from the fitted curve at half-maximal effect
Method in brief: as §1

[15] = qHTS of pediatric cancer cell lines to identify multiple opportunities for drug repurposing: Primary screen for BT-37 cells (AID 1347094); also: potency is read from the fitted curve at half-maximal effect
Method in brief: as §2

[16] = qHTS of pediatric cancer cell lines to identify multiple opportunities for drug repurposing: Primary screen for LAN-5 cells (AID 1347100); also: potency is read from the fitted curve at half-maximal effect
Method in brief: as §3

[17] = qHTS of pediatric cancer cell lines to identify multiple opportunities for drug repurposing: Primary screen for RD cells (AID 1347104); also: nearly all actives have a fitted effect of over 55% in size; also: potency is read from the fitted curve at half-maximal effect
Method in brief: as §2

[18] = qHTS of pediatric cancer cell lines to identify multiple opportunities for drug repurposing: Primary screen for SK-N-SH cells (AID 1347098); also: nearly all actives have a fitted effect of over 65% in size; also: potency is read from the fitted curve at half-maximal effect
Method in brief: as §4

Measured: Potency

CC[C@H]1OC(=O)[C@H](C)[C@@H](O[C@H]2C[C@@](C)(OC)[C@@H](O)[C@H](C)O2)[C@H](C)[C@@H](O[C@@H]2O[C@H](C)C[C@H](N(C)C)[C@@H]2O)[C@](C)(O)C[C@@H](C)CN(C)[C@H](C)[C@@H](O)[C@]1(C)O
inactive: [1] | [2] | [3] | [4] | [5] | [6] | [7] | [8] | [9] | [10] | [11] | [12]

O=C(Nc1ccccc1Br)N[C@@H]1CCN(c2ccc(C(F)(F)F)cn2)C1
active: [3] 11.8 µM | [13] 18.7 µM
inactive: [1] | [2] | [7] | [10]

Cc1ccc(C(C)(O)c2nc3ccccc3s2)c(C)c1 (stereo not drawn)
active: [14] 3.32 µM | [4] 2.96 µM | [5] 1.87 µM | [15] 3.85 µM | [6] 1.32 µM | [16] 3.72 µM
inactive: [1] | [2] | [7] | [10] | [17]

N[C@H](CSC(c1ccccc1)(c1ccccc1)c1ccccc1)C(=O)O
active: [3] 18.7 µM | [4] 9.35 µM | [5] 14.8 µM | [6] 11.8 µM | [13] 9.35 µM | [9] 27.3 µM | [11] 6.11 µM
inactive: [1] | [2] | [7] | [18] | [8] | [12]

CC(C)=CC[C@@H](O)C1=CC(=O)c2c(O)ccc(O)c2C1=O
active: [14] 1.05 µM | [4] 0.935 µM | [5] 1.05 µM | [15] 13.7 µM | [6] 0.743 µM | [13] 18.7 µM | [18] 6.81 µM | [8] 3.32 µM | [16] 14.8 µM | [9] 17.2 µM | [11] 10.9 µM | [17] 26.4 µM
inactive: [1] | [2] | [7]

CC1(C)O[C@H]2C[C@@H]3[C@H]4CCC5=CC(=O)C=C[C@]5(C)[C@@]4(F)[C@@H](O)C[C@]3(C)[C@]2(C(=O)CO)O1
active: [4] 3.72 µM | [5] 8.33 µM | [15] 13.7 µM | [6] 2.35 µM | [8] 14.8 µM | [16] 7.43 µM
inactive: [1] | [2] | [3] | [7] | [13] | [18] | [10] | [17] | [12]

CC(=O)OC1C(C)OC(Oc2c(-c3ccc(O)cc3)oc3cc(O)cc(O)c3c2=O)C(O)C1OC(C)=O (stereo not drawn)
active: [4] 11.8 µM | [15] 27.3 µM | [13] 18.7 µM
inactive: [1] | [2] | [3] | [7] | [18] | [12]

O=C(O)c1ccc(-c2c[nH]c3ncc(-c4ccccc4)cc23)cc1C1CCCC1
active: [5] 0.166 µM
inactive: [1] | [2] | [3] | [15] | [6] | [7] | [13] | [9] | [10]

N#Cc1ccc(NC(=O)Nc2ccccc2Br)c2n[nH]nc12
inactive: [1] | [2] | [3] | [7] | [13] | [10] | [17] | [12]
active: [4] 23.5 µM | [5] 26.4 µM | [16] 26.4 µM | [11] 21.7 µM

CC=CCC=CCCC(=O)[C@H]1O[C@@H]1C(N)=O
active: [13] 18.7 µM
inactive: [1] | [2] | [3] | [15] | [7] | [18] | [9] | [10] | [11] | [17] | [12]

C[C@H](NC(=O)C(=O)Nc1ccccc1C(C)(C)C)C(=O)N[C@@H](CC(=O)O)C(=O)COc1c(F)c(F)cc(F)c1F
inactive: [1] | [2] | [14] | [15] | [6] | [18] | [10] | [11]
active: [4] 23.5 µM | [5] 5.9 µM | [13] 18.7 µM | [12] 14.8 µM

CC(=NNC(=S)N1CCC1)c1ccccn1
active: [1] 16.6 µM | [2] 0.0415 µM | [5] 0.0013 µM | [15] 0.0054 µM | [6] 0.0166 µM | [9] 0.0014 µM | [17] 0.003 µM | [12] 0.0235 µM
inactive: [7] | [13]

O=C1NC(=O)C(=Cc2cccc(C(F)(F)F)c2)S1
inactive: [1] | [2] | [15] | [7] | [13] | [18] | [16] | [10] | [17] | [12]

C[C@@H]1CCN(C(=O)CC#N)C[C@H]1N(C)c1ncnc2[nH]ccc12
inactive: [1] | [2] | [14] | [5] | [15] | [6] | [7] | [13] | [16] | [9] | [10] | [17]

CCn1c(C(=O)N(C2CC2)C2CC2)cc2c3c(ncn3C)c(Nc3cc(C)n(C)n3)nc21
inactive: [1] | [2] | [15] | [6] | [7] | [9] | [17] | [12]

OC[C@H]1O[C@@H](n2cnc3c2NC=NC[C@@H]3O)C[C@H]1O
inactive: [1] | [2] | [14] | [15] | [6] | [7] | [13] | [18] | [16] | [9] | [10] | [11] | [17]

c1cc(-c2sc(-c3ccncc3)c(-c3ccncc3)c2-c2ccncc2)ccn1
inactive: [1] | [2] | [14] | [15] | [6] | [7] | [16] | [10] | [11] | [12]
active: [5] 20.9 µM

CC=CC[C@@H](C)C(=O)[C@H]1C(=O)N[C@@H](C(C)C)C(=O)N(C)CC(=O)N(C)[C@@H](CC(C)C)C(=O)N[C@@H](C(C)C)C(=O)N(C)[C@@H](CC(C)C)C(=O)N[C@@H](C)C(=O)N[C@H](C)C(=O)N(C)[C@@H](CC(C)C)C(=O)N(C)[C@@H](CC(C)C)C(=O)N(C)[C@@H](C(C)C)C(=O)N1C
inactive: [1] | [2] | [6] | [7] | [10] | [17] | [12]
active: [14] 18.7 µM | [13] 18.7 µM | [18] 30.4 µM | [11] 24.3 µM

CCC(=O)NC[C@H](Cc1ccc(OCCc2nc(-c3ccccc3)oc2C)cc1)NC(C)=CC(=O)c1ccc(C(F)(F)F)cc1
active: [1] 16.6 µM | [14] 3.32 µM | [4] 1.87 µM | [5] 2.35 µM | [15] 3.06 µM | [6] 0.743 µM | [13] 16.6 µM | [16] 3.32 µM | [11] 12.2 µM
inactive: [2] | [10]
